Laboratory results from ChEMBL document CHEMBL4513135, “CO-ADD screening of IQOG CSIS (Spain) compounds”.
Entries with a potency or affinity are not part of this list.

Tested on: Klebsiella pneumoniae
Details: Concentration 32 ug.mL-1; ASSAY_TEST Inhibition of Bacterial Growth; detection method Absorption (OD600); MEDIA CAMHB; plate type 384well; NBS; CORNING #3640; time 18 hr

Row | Compound | Inhibition [%]
1 | COC(=O)C(=Cc1ccc(OC)cc1)NC(=O)c1ccccc1 | 13.3
2 | C#CCN(C)c1ncc(C#N)c(N)n1 | 9.44
3 | COc1ccc2cc(C3C(C(C)=O)=C(C)Oc4nc5c(c(N)c43)CCCCC5)c(Cl)nc2c1 (stereo not given) | 0.78
4 | C#CCn1c(N)c(C#N)c2cc(O)ccc21 | 10.3
5 | CC1Cc2c(nc3c(c2N)CCCC3)NC1=O (stereo not given) | 17.01
6 | C#CCN(C)c1nc(NCC2CCN(Cc3ccccc3)CC2)c(C#N)c(-c2ccccc2)c1C#N | 6.45
7 | CCOc1nc(N)c(C#N)cc1C#N.Cl | -1.63
8 | CC1Cc2ccccc2N1/N=C/c1ccccc1 (stereo not given) | 2.26
9 | CCOC(=O)C1=C(C)OC(N)=C(C#N)C1c1ccc(OC)c(OC)c1 (stereo not given) | 9.11
10 | CCC(CC)NNC(=O)c1cc2ccccc2n1C | 9.15
11 | NNC(=O)Cc1c[nH]c2ccccc12 | 17.86
12 | COc1ccccc1C1c2ccc3ccccc3c2Oc2nc3c(c(N)c21)CCCC3 (stereo not given) | 8.8
13 | COc1nc2nc3c(c(N)c2cc1C#N)CCCC3.Cl | 10.99
14 | N#CC1=C(N)Oc2ccc3ccccc3c2C1c1ccccc1[N+](=O)[O-] (stereo not given) | 9.29
15 | N#Cc1c(Cl)nc(NC2CCN(Cc3ccccc3)CC2)c(C#N)c1-c1ccccc1 | 0.34
16 | COc1ccc(C2c3ccc4ccccc4c3OC(=NBr)C2(Br)C#N)cc1OC (stereo not given) | 8.89
17 | N#Cc1c(N)nc2c(c1-c1ccccc1)CN(Cc1ccccc1)CC2 | 16.71
18 | OCc1cc2ccccc2[nH]1 | 6.48
19 | Nc1n[nH]c2c1C(c1ccccc1)CC(=O)N2 (stereo not given) | 23.2
20 | CSC1=NC(=Cc2cn(C)c3ccccc23)C(=O)N1C | -7.62

Row | Compound | Inhibition [%]
21 | N#CC1=C(N)Oc2ccc3ccccc3c2C1 | -0.19
22 | Cc1ccc(C(O)SNNc2ncnc3c2c(C)nn3-c2ccccc2)cc1 (stereo not given) | -18.74
23 | Cc1ccc(C2c3c(nc4c(c3N)CCCC4)Oc3ccc4ccccc4c32)cc1 (stereo not given) | 2.87
24 | C#CCN(C)Cc1cc2cc(OCCCC3CCN(C(=O)OC(C)(C)C)CC3)ccc2n1C | -9.9
25 | CC(=O)O[C@H]1CC[C@H](NC(=O)c2ccccc2)CC1 | 10.24
26 | C#CCN(C)Cc1cc2cc(O)ccc2n1C.Cl | 13.12
27 | C#CCN(C)Cc1cc2cc(OCCCCC3CCN(Cc4ccccc4)CC3)ccc2n1C.Cl | 25.34
28 | CNCc1cc2cc(OC)ccc2n1C.Cl | 8.64
29 | CN(C)c1nc(Cl)c(C#N)c(-c2ccccc2)c1C#N | 5.58
30 | C#CCNc1nc(N)c(C#N)c(-c2ccccc2)c1C#N | -20.09
31 | COc1nc2ccccc2cc1C=O | -3.66
32 | COc1nc2nc3c(c(N)c2cc1C#N)CN(Cc1ccccc1)CC3 | 8.31
33 | CCOC(=O)c1cc2ccccc2[nH]1 | 16.5
34 | Cc1nn(-c2ccccc2)c2ncnc(NCc3ccccc3)c12 | 6.27
35 | Cc1ccc(C2c3ccc4ccccc4c3Oc3nc4c(c(N)c32)CCCC4)cc1.Cl (stereo not given) | -14.84
36 | COc1cc(C2CC2(N)C(=O)O)ccc1O (stereo not given) | 3.5
37 | N#CC1(Br)C(=NBr)Oc2ccc3ccccc3c2C1c1ccccc1[N+](=O)[O-] (stereo not given) | 5.57
38 | COc1cccc(-c2c(C#N)c(=O)oc3c2ccc2ccccc23)c1 | 2.22
39 | CC1=C(C(=O)O[C@@H]2C[C@@]3(C)CC[C@H]2C3(C)C)C(c2ccccc2)C(C#N)=C(N)O1 (stereo not given in full) | -1.66
40 | NC1(C(=O)O)CC1c1ccc2c(c1)OCO2 (stereo not given) | 1.95
